# Laboratory results as given in the supplement of paper PMC6411743.
# ± gives the standard deviation of the averaged measurements. Targets with the largest changes are over-represented here; the source holds about 5,400 in all.
# Compound: Nc1nc2c(ncn2[C@@H]2O[C@H](COP(=O)(O)OP(=O)(O)OP(=O)(O)O)[C@@H](O)[C@H]2O)c(=O)[nH]1 [guanosine triphosphate]
# Assay: NP40-soluble protein abundance relative to vehicle (solubility fold change) (ratio); higher = more soluble protein in presence of GTP
# Procedure, shortened: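 Eight concentrations, 0.1 to 10 mM, were tested on Jurkat crude lysate for 10 min at room temperature and then 3 min at 37 °C, in three independent experiments. The lysate was solubilised with 0.8% NP40 and benzonase, ultracentrifuged, and the supernatant TMT-labelled for LC-MS/MS. Each value is the fold change against the detergent-processed vehicle in its own replicate, from vsn-normalised intensities.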
# Chain of UniProt Q9Y696 (Q9Y696 whole entry): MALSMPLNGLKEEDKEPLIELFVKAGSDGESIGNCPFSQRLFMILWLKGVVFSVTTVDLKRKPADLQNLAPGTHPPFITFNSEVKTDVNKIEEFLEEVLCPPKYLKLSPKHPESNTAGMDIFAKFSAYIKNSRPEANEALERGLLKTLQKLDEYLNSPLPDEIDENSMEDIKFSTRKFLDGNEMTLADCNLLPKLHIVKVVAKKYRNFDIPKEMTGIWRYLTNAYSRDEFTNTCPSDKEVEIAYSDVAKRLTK
# Chain of UniProt Q96HS1 (Q96HS1 whole entry): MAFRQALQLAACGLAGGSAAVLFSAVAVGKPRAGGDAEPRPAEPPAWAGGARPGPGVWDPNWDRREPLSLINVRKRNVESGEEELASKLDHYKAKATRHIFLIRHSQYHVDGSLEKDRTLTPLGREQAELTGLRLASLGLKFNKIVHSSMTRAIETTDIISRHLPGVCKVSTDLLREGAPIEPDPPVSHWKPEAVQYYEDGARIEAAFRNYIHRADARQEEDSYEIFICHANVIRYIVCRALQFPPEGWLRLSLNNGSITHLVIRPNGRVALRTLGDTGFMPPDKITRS
# Chain of UniProt Q9HCD5 (Q9HCD5 whole entry): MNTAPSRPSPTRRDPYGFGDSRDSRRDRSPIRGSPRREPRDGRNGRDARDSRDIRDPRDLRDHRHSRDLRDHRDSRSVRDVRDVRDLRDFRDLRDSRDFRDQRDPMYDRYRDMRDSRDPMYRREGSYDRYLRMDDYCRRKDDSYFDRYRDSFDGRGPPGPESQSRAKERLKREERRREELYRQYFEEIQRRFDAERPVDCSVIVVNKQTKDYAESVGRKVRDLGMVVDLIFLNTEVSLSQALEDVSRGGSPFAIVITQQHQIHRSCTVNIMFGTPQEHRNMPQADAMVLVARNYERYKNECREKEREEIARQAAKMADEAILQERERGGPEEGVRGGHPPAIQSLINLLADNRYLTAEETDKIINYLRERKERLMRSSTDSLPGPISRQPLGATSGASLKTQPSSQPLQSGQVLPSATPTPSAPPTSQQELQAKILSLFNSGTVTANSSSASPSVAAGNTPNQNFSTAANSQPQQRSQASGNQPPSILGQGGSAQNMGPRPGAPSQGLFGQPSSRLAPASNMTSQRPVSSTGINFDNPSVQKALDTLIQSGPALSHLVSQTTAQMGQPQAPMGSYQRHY
# Chain of UniProt Q9UBS4 (Q9UBS4 whole entry): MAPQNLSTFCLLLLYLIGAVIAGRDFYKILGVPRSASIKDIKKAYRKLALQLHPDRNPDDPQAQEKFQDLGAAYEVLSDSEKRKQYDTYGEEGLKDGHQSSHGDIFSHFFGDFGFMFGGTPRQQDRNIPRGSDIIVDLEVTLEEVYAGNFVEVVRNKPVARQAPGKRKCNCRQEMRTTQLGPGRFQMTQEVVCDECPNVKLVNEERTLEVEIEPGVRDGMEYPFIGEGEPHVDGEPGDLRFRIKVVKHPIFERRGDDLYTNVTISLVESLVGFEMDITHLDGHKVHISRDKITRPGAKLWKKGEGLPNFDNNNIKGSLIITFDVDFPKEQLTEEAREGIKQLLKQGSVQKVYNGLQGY
# Chain of UniProt Q9UJX5 (Q9UJX5 whole entry): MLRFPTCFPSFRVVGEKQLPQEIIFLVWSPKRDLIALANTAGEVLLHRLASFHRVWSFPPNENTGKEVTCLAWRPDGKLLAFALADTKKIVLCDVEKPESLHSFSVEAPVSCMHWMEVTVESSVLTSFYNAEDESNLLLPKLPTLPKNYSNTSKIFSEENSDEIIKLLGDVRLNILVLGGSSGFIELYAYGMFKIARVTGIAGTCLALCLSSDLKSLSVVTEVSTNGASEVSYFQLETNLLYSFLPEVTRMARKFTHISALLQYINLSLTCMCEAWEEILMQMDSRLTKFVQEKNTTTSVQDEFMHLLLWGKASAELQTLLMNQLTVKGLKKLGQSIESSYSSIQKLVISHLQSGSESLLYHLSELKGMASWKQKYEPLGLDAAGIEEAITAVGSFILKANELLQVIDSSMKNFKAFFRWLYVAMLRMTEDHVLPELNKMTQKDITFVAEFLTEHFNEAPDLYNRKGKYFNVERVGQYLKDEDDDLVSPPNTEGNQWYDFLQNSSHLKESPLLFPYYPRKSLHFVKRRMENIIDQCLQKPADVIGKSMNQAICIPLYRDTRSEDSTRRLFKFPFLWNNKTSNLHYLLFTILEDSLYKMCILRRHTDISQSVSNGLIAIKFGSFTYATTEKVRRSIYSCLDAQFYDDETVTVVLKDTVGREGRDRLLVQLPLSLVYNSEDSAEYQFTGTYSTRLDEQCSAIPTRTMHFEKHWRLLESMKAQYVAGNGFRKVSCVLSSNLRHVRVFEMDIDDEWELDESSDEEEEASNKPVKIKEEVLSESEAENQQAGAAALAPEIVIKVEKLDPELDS
# Chain of UniProt Q9UBV8 (Q9UBV8 whole entry): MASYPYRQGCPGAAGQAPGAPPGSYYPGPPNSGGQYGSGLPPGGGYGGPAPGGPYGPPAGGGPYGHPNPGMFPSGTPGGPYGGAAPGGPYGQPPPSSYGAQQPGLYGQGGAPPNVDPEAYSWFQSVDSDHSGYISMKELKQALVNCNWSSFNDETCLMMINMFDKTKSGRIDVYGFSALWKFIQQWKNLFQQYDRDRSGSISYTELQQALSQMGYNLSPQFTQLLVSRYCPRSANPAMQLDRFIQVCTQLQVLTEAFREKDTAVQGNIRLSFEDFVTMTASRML
# Chain of UniProt Q9NVF7 (Q9NVF7 whole entry): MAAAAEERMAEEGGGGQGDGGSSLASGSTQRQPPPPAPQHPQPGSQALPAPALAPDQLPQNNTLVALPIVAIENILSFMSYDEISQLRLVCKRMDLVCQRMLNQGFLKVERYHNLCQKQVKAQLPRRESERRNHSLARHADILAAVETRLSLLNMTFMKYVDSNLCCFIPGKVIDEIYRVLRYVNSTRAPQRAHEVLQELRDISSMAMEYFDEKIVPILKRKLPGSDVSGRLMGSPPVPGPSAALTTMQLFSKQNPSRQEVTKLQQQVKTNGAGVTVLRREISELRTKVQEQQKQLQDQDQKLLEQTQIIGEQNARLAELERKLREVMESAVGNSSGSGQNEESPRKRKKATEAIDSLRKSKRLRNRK
# Chain of UniProt Q9NVR5 (Q9NVR5 whole entry): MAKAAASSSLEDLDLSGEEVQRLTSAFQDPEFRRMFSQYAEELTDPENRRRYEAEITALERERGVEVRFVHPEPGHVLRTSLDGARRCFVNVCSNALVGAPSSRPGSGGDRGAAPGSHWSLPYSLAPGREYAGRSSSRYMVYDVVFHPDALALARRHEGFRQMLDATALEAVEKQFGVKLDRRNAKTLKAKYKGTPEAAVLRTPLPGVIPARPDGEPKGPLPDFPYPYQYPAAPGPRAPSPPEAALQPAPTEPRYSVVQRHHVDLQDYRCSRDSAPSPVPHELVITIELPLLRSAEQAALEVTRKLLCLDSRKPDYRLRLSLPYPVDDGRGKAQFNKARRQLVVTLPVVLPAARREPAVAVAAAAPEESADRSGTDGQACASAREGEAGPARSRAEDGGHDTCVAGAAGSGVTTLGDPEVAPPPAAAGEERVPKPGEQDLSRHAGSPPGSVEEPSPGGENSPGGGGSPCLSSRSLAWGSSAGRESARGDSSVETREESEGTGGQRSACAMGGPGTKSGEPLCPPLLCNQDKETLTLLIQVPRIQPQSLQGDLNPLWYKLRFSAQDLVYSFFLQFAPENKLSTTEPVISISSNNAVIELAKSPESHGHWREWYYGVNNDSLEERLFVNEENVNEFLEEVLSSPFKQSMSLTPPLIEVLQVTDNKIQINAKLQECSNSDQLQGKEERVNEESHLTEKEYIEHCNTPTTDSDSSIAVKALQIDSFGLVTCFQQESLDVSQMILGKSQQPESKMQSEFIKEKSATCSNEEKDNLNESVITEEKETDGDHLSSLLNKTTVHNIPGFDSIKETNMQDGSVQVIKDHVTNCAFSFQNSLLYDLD
# Chain of UniProt Q92828 (Q92828 whole entry): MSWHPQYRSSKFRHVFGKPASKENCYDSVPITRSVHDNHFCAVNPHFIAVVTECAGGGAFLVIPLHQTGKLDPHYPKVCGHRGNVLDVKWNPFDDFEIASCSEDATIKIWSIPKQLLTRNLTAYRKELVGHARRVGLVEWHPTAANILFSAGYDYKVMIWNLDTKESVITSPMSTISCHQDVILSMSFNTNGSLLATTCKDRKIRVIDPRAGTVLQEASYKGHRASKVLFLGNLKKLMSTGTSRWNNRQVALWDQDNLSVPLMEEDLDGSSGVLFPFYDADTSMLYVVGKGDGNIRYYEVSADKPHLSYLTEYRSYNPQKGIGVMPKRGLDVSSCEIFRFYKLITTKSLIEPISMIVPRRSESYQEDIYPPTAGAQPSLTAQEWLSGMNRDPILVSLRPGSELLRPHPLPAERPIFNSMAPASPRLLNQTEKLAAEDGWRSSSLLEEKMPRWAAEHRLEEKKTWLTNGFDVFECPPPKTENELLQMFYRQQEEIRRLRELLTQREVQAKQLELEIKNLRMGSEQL
# Chain of UniProt Q969H8 (Q969H8 whole entry): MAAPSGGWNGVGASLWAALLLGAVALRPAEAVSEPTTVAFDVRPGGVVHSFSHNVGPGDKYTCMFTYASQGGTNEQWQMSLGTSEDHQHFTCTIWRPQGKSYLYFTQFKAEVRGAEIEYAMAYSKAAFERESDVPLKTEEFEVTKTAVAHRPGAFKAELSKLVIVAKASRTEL
# Chain of UniProt Q9Y4P8 (Q9Y4P8 whole entry): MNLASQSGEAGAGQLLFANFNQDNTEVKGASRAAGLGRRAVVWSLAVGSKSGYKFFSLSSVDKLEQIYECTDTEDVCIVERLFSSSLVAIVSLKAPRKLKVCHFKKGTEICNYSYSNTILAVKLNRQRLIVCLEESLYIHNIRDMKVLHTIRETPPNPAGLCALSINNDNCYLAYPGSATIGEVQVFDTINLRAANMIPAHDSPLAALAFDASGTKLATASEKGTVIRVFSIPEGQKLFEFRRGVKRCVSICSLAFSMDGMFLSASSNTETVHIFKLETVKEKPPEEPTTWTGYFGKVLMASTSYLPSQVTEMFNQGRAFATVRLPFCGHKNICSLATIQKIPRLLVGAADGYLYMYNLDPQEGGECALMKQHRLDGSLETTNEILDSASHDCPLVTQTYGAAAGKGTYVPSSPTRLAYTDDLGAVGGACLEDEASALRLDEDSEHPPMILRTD
Target,NP40-soluble protein abundance (concentration: 0.1mM),NP40-soluble protein abundance (concentration: 0.5mM),NP40-soluble protein abundance (concentration: 1mM),NP40-soluble protein abundance (concentration: 2mM),NP40-soluble protein abundance (concentration: 4mM),NP40-soluble protein abundance (concentration: 6mM),NP40-soluble protein abundance (concentration: 8mM),NP40-soluble protein abundance (concentration: 10mM)
PEF1 (UniProt Q9UBV8),0.946 ± 0.077,0.888 ± 0.036,0.995 ± 0.1,0.994 ± 0.043,1.03 ± 0.076,0.993 ± 0.063,0.891 ± 0.084,1.02 ± 0.14
UniProt Q969P0|Q969P0-3,1.02 ± 0.066,1 ± 0.048,0.961 ± 0.07,0.956 ± 0.058,0.932 ± 0.069,0.932 ± 0.049,0.953 ± 0.053,0.919 ± 0.077
UniProt Q9Y6A4,1.09 ± 0.027,1.04 ± 0.076,0.962 ± 0.024,0.968 ± 0.1,1.01 ± 0.05,0.964 ± 0.087,1.01 ± 0.05,0.957 ± 0.11
NCOA5 (UniProt Q9HCD5),1.03 ± 0.053,1 ± 0.028,1.084 ± 0.0085,1.22 ± 0.043,1.58 ± 0.053,1.81 ± 0.059,2.15 ± 0.18,2.4 ± 0.19
UniProt Q9NVI7-2,1.07 ± 0.062,1.16 ± 0.085,1.34 ± 0.083,1.56 ± 0.18,1.79 ± 0.32,1.9 ± 0.29,2.04 ± 0.29,2.11 ± 0.29
UniProt Q9BVP2|Q9BVP2-2,1.31 ± 0.073,1.3 ± 0.094,1.34 ± 0.11,1.51 ± 0.19,1.68 ± 0.17,1.73 ± 0.13,1.77 ± 0.2,1.88 ± 0.072
CLIC4 (UniProt Q9Y696),1 ± 0.088,0.929 ± 0.063,0.966 ± 0.1,0.88 ± 0.1,0.976 ± 0.13,0.909 ± 0.1,0.973 ± 0.12,0.866 ± 0.08
UniProt Q9Y4P8|Q9Y4P8-4|Q9Y4P8-6,1.04 ± 0.11,1.01 ± 0.028,0.976 ± 0.11,0.961 ± 0.1,0.959 ± 0.1,0.959 ± 0.053,0.954 ± 0.042,0.896 ± 0.021
PGAM5 (UniProt Q96HS1),1.03 ± 0.034,1.09 ± 0.073,1.18 ± 0.14,1.4 ± 0.26,1.67 ± 0.38,1.79 ± 0.45,1.86 ± 0.4,1.95 ± 0.47
VPS35 (UniProt Q96QK1),1.03 ± 0.082,1.04 ± 0.093,0.913 ± 0.048,0.958 ± 0.13,0.929 ± 0.11,0.912 ± 0.086,0.833 ± 0.048,0.868 ± 0.093
DNAJB11 (UniProt Q9UBS4),1.01 ± 0.027,1.02 ± 0.048,1.03 ± 0.059,1 ± 0.048,1.01 ± 0.051,1.02 ± 0.046,1.005 ± 0.0044,0.982 ± 0.029
UniProt Q9UKV8,1.08 ± 0.065,1.14 ± 0.053,1.06 ± 0.045,1.11 ± 0.053,1.1 ± 0.026,1.07 ± 0.078,1.07 ± 0.057,1.05 ± 0.061
UniProt Q9UJX5|Q9UJX5-3|Q9UJX5-2,1.2 ± 0.19,1.24 ± 0.3,1.15 ± 0.19,1.27 ± 0.23,1.25 ± 0.27,1.23 ± 0.32,1.2 ± 0.23,1.13 ± 0.17
UniProt Q9Y3U8|J3QSB5,0.976 ± 0.084,0.987 ± 0.01,1.04 ± 0.075,0.994 ± 0.14,0.921 ± 0.12,0.855 ± 0.09,0.514 ± 0.13,0.919 ± 0.16
LEMD3 (UniProt Q9Y2U8),0.989 ± 0.049,1 ± 0.038,1.01 ± 0.037,1.01 ± 0.048,0.999 ± 0.036,0.985 ± 0.033,1.01 ± 0.049,0.985 ± 0.027
UniProt Q96LT9|Q96LT9-2,1.26 ± 0.038,1.16 ± 0.16,1.42 ± 0.12,1.49 ± 0.3,1.61 ± 0.28,1.6 ± 0.35,1.72 ± 0.51,1.8 ± 0.54
FBXO28 (UniProt Q9NVF7),1.09 ± 0.028,1.08 ± 0.13,1.28 ± 0.18,1.31 ± 0.099,1.39 ± 0.12,1.47 ± 0.12,1.42 ± 0.28,1.61 ± 0.25
CBX8 (UniProt Q9HC52),1.01 ± 0.04,1.04 ± 0.048,1.13 ± 0.013,1.24 ± 0.14,1.42 ± 0.15,1.61 ± 0.15,1.74 ± 0.17,1.86 ± 0.23
UniProt Q92900|Q92900-2,1.01 ± 0.025,1.01 ± 0.04,0.936 ± 0.034,0.971 ± 0.065,0.957 ± 0.049,0.937 ± 0.057,0.898 ± 0.035,0.884 ± 0.011
UniProt Q9NVR5,0.928 ± 0.076,0.944 ± 0.078,0.923 ± 0.048,0.885 ± 0.16,0.866 ± 0.12,0.931 ± 0.13,0.869 ± 0.086,0.906 ± 0.082
ATP6V1D (UniProt Q9Y5K8),1.04 ± 0.016,1.06 ± 0.03,1.04 ± 0.03,1.06 ± 0.022,1.056 ± 0.0052,1.03 ± 0.05,1.02 ± 0.045,0.992 ± 0.018
NUDC (UniProt Q9Y266),0.924 ± 0.044,0.938 ± 0.06,0.931 ± 0.058,0.88 ± 0.077,0.852 ± 0.063,0.893 ± 0.076,0.885 ± 0.056,0.872 ± 0.069
CORO2A (UniProt Q92828),1.08 ± 0.12,1.09 ± 0.11,1.11 ± 0.049,1.19 ± 0.047,1.31 ± 0.056,1.42 ± 0.075,1.42 ± 0.1,1.42 ± 0.058
UniProt Q9UJ83|Q9UJ83-2|Q9UJ83-3,1.067 ± 0.0066,1.03 ± 0.11,0.98 ± 0.05,1.01 ± 0.11,0.987 ± 0.04,0.958 ± 0.08,0.926 ± 0.021,0.9129 ± 0.0074
UniProt Q9ULV4|Q9ULV4-2|Q9ULV4-3,0.986 ± 0.021,1.11 ± 0.089,1.16 ± 0.088,1.26 ± 0.17,1.42 ± 0.22,1.53 ± 0.3,1.67 ± 0.33,1.74 ± 0.36
UniProt Q96ES7,1.21 ± 0.22,1.12 ± 0.13,1.25 ± 0.19,1.14 ± 0.12,1.26 ± 0.11,1.17 ± 0.11,1.38 ± 0.32,1.12 ± 0.096
UniProt Q969H8,0.971 ± 0.023,0.949 ± 0.034,0.884 ± 0.026,0.85 ± 0.019,0.834 ± 0.05,0.853 ± 0.057,0.8 ± 0.046,0.764 ± 0.085
FN3KRP (UniProt Q9HA64),0.9717 ± 0.0097,0.991 ± 0.014,0.927 ± 0.032,0.913 ± 0.061,0.905 ± 0.042,0.884 ± 0.031,0.89 ± 0.047,0.868 ± 0.051
